About 1,700 (3.3%) of roughly 52,000 compounds were called active. For the sample, actives were picked, then their nearest neighbours and some compounds at random. Values without a mark were called inactive. Rule as the data show it: active = survival mostly below about 52% (no sharp cut-off); inactive = mostly above about 56%.
Tested on: Wild type
Experiment: growth inhibition of S. aureus wild type versus tarO mutant, primary screen, teichoic acid synthesis inhibitors, RN4220, OD600 (AID 463173)
Conditions: S. aureus RN4220 wild type/DeltatarO growth, OD600, 18 h, stronger effect = lower value, screened at 18.75 µg/mL (by protocol)

| SMILES | survival |
| --- | --- |
| Cc1cc(C)cc(NC(=O)CSc2oc(-c3cccs3)nc2S(=O)(=O)c2ccc(Br)cc2)c1 | 75% |
| CCOc1ccccc1CNC(=O)Cn1ncn2nc(-c3cccs3)cc2c1=O | 93% |
| O=C(Nc1cccc(C(=O)OCc2cc(=O)n3nc(C4CC4)sc3n2)c1)c1ccccc1 | 1% (active) |
| Cc1ccc(Cl)cc1NCc1nnc2n1CCCCC2 | 75% |
| Cc1ccccc1C(=O)Nc1ccccc1C(=O)OCc1cc(=O)n2ccsc2n1 | 98% |
| O=C(NC1CCCCC1)C(c1ccco1)N(C(=O)C1COc2ccccc2O1)c1cccc(F)c1 (configuration not stated) | 132% |
| CN1CCN(c2ncc3c(n2)CCN(Cc2ccccc2Cl)C3)CC1 | 71% |
| CCOC(=O)c1cccc(Nc2cc(-c3ccccc3)ncn2)c1 | 40% |
| Cc1ccc(-n2ncc(C(=O)N3CCN(c4cccc(C)c4C)CC3)c2C2CCNCC2)c(C)c1 | 84% |
| CC(NC(=O)C(=O)Nc1c2c(nn1-c1ccc(F)cc1)CSC2)c1ccccc1 (configuration not stated) | -4% (active) |
| N#Cc1nc(COc2cccc(Cl)c2)oc1NCCc1ccccc1 | 19% |
| CC(C)NS(=O)(=O)c1ccc(OCC(=O)N2CCN(c3ccccc3F)CC2)cc1 | 89% |
| Cc1cc(Nc2cccc(F)c2)n2nc(-c3ccco3)nc2n1 | 69% |
| COc1ccc(Cl)cc1NC(=O)NCCc1c(C)nn(C)c1C | -3% (active) |
| CC1CCN(c2nc3ccccc3nc2SCC(=O)Nc2ccccc2C(C)C)CC1 | -16% (active) |
| COc1ccc(CCNC(=O)CCc2c(C)c3cc4c(C)coc4cc3oc2=O)cc1 | 90% |
| COc1cc(Nc2nc3ccc(Cl)cc3nc2-n2nc(C)cc2C)cc(OC)c1 | 93% |
| O=C(COc1ccc(Cl)cc1)NCCc1csc(-c2ccc(F)cc2)n1 | 73% |
| Cc1ccc(NC(=O)Cn2c(=O)ccc3cc(S(=O)(=O)N4CCCC4)ccc32)cc1N(C)C | 0% (active) |
| COc1cc(OC)c(OC)cc1CN1CCc2nc(N3CCN(C)CC3)ncc2C1 | 82% |
| Cc1ccc2oc3c(c(=O)c2c1)C(c1cccc(O)c1)N(Cc1ccccc1Cl)C3=O (configuration not stated) | 82% |
| CCSc1oc(-c2cccs2)nc1S(=O)(=O)c1ccc(Br)cc1 | 51% |
| CCOc1ccc(NCc2nc3ccccc3n2CCOc2ccc(C)cc2)cc1 | -20% (active) |

| SMILES | survival |
| --- | --- |
| Cc1cc(C)cc(N2CC(c3nc(-c4cccc(Cl)c4)no3)CC2=O)c1 (configuration not stated) | 32% |
| Cc1ccc(-n2c(=O)c3cccnc3n2CC(=O)Nc2ccc(C)cc2Cl)cc1 | 113% |
| O=C(CCS(=O)(=O)c1cc2c(cc1Cl)NC(=O)CO2)NCCc1ccc(Cl)cc1 | 116% |
| CSc1nc2sc3c(c2c(=O)n1Cc1ccccc1)CCC(C(C)(C)C)C3 (configuration not stated) | 113% |
| CCOc1ccc(Nc2c(S(=O)(=O)c3ccc(Cl)cc3)cnc3ccc(OC)cc23)cc1 | 88% |
| CC1(C)CC(=O)c2cc(C(=O)Nc3ccc(Br)cc3)c(=O)n(-c3ccc(Cl)cc3)c2C1 | 74% |
| COc1cc(C2N=C(N)Nc3nc4ccccc4n32)ccc1OCCC(C)C (configuration not stated) | 85% |
| CNC(=O)CSc1ncnc2sc3c(c12)CCCC3 | 104% |
| CCOC(=O)c1ccccc1NC(=O)Cn1c(=O)n(-c2ccc(CC)cc2)c(=O)c2c(C)c(C(=O)N(C)C)sc21 | -2% (active) |
| Cc1cccc(-c2noc(CN(C(C)C)S(=O)(=O)c3ccc(Br)cc3)n2)c1 | 72% |
| COc1ccc(CCNC(=O)CN2C(=O)COc3ccc(C)cc32)cc1OC | 71% |
| CCc1ccccc1NC(=O)CCn1nc(C)c2c(C)n(-c3ccccc3)nc2c1=O | 88% |
| COc1cccc2cc(-c3nc(Nc4cccc(C)c4C)sc3C)c(=O)oc12 | 65% |
| CCOc1cccc(NC(=O)c2ccc(F)c(S(=O)(=O)N(CC)c3cccc(C)c3)c2)c1 | 82% |
| COc1ccc(-c2cc(C(=O)N3CCN(c4ccc(F)cc4)CC3)no2)cc1OC | 72% |
| CCOC(=O)c1noc2ncn(CC(=O)Nc3ccc(F)cc3Cl)c(=O)c12 | -6% (active) |
| CCCCOc1ccc(S(=O)(=O)N2CCN(c3ccccc3OCC)CC2)cc1 | 112% |
| Cc1cc(C)c(NC(=O)c2cc(C)nc3c2c(C)nn3-c2cccc(F)c2)c(C)c1 | 83% |
| COc1ccccc1OCc1ccc(C(=O)NCc2ccncc2)o1 | 116% |
| O=C(Nc1ccc2oc(-c3ccc4ccccc4c3)nc2c1)c1cc(Br)ccc1Cl | 96% |
| CCc1ccc(CNC(=O)c2cc(=O)[nH]c3ccc(S(=O)(=O)N4CCCCC4)cc23)cc1 | 91% |
| COc1ccc(Cn2c(SCC(=O)Nc3ccc(OC)cc3)nc3ccccc32)cc1 | 85% |
| CCOC(=O)Cn1c(=N)n(Cc2ccc(C(C)(C)C)cc2)c2ccccc21 | 95% |

| SMILES | survival |
| --- | --- |
| CC1CCCN(c2ccc(C(=O)NCc3ccccc3)cn2)C1 (configuration not stated) | 103% |
| Cc1ccc(CNC(=O)C2CCN(S(=O)(=O)c3cn(C)cn3)CC2)cc1 | 82% |
| O=C1CC(c2nnc(Cc3cccc(Cl)c3)o2)CN1c1ccccc1 (configuration not stated) | 113% |
| Cc1cccn2c(=O)c(C(=O)N3CCN(c4ccccc4)CC3)cnc12 | 22% |
| Cc1ccc2cc(CN(CC3CCCO3)C(=O)C(F)(F)F)c3nnnn3c2c1C (configuration not stated) | 115% |
| Cc1cccc(OCCCCn2c(C3CC(=O)N(c4ccc(C)cc4C)C3)nc3ccccc32)c1 (configuration not stated) | 18% |
| CC(C)c1ccc(C2=CC(c3cccc(Cl)c3)n3ncnc3N2)cc1 (configuration not stated) | -3% (active) |
| CCn1ccc2c(OCC(=O)Nc3ccc(OC)cc3OC)cccc2c1=O | -3% (active) |
| Cc1ccc(S(=O)(=O)CCC(=O)N2CCN(c3nc4c(C)c(Cl)ccc4s3)CC2)cc1 | 68% |
| O=C(Nc1ccc(Br)cc1F)N1CCC(CN2CCc3ccccc3C2)CC1 | 63% |
| CCc1nn(CC(=O)NC2CC2)c(=O)c2cc3ccccc3n12 | 121% |
| CCCN(CCC)CCCNC(=O)Cn1cnc2onc(-c3ccc(F)cc3)c2c1=O | 73% |
| COc1cc2ccccc2cc1C(=O)Nc1ccc2oc(-c3ccc(F)cc3)nc2c1 | 81% |
| COCCCn1c(=N)c(C(=O)NCc2cccnc2)cc2c(=O)n3cccc(C)c3nc21 | 74% |
| N#C/C(=C\c1ccc(-c2ccccc2C(=O)O)o1)c1nc2ccccc2[nH]1 | 84% |
| Cc1cccc(OCC(=O)Nc2c(C(=O)N3CCN(c4ccccc4)CC3)oc3ccccc23)c1 | 86% |
| COc1ccc(-c2noc(CN3CCN(c4ccccc4OC)CC3)n2)cc1OC | 83% |
| COc1ccc(CCC(=O)NCc2ccc3c(c2)CCN3C(=O)c2ccc(Cl)cc2)cc1 | 80% |
| CCOc1ccc(C(C)N)cc1 (configuration not stated) | 102% |
| CCOc1ccc(-c2nnc(SCC(=O)c3ccc(Br)cc3)n2-c2ccccc2)cc1 | 92% |
| O=C(Nc1cc(-c2nc3cc(Cl)ccc3o2)ccc1Cl)c1cccs1 | 79% |
| O=C(c1[nH]c2ccccc2c1Sc1ccc(Cl)cc1)N1CCCCC1 | 48% |
| COc1ccc(CNC(=O)c2ccc(-c3nc(CSc4ccc(C)cc4)c(C)o3)cc2)cc1OC | -3% (active) |

| SMILES | survival |
| --- | --- |
| O=C1CS(=O)(=O)C2(C(=O)N(Cc3ccccc3)c3ccccc32)N1c1ccccc1 (configuration not stated) | 132% |
| CSc1cccc(Nc2cc(C(=O)NCCCN(Cc3ccccc3)C(C)C)c3ccccc3n2)c1 | 75% |
| Cc1cc(C)cc(NC(=O)C2CCN(S(=O)(=O)c3cn(C)cn3)CC2)c1 | 73% |
| Cc1ccccc1NC(=O)c1ccc(NC(=O)N2CCSc3ncccc32)cc1 | -4% (active) |
| COc1ccccc1Nc1c2c(nc3ccc(NC(=O)c4cccc(F)c4)cc13)CCCC2 | 35% |
| CCC1CCCCN1CC(=O)N1CCCc2c1c(=O)oc1ccc(OCc3ccccc3)cc21 (configuration not stated) | 3% (active) |
| COc1ccc2c(c1)CCc1c(C(=O)Nc3c(C)nn(Cc4ccc(Cl)cc4)c3C)noc1-2 | 64% |
| Clc1cccc(CSc2nc(NCCc3ccccc3)c3ccccc3n2)c1 | 66% |
| CCC(=O)Nc1ccc(C(=O)CSc2nnc(-c3ccc(O)cc3)n2CC2CCCO2)cc1 (configuration not stated) | 103% |
| CCN1CCN(C(=O)Cn2ncc3c4ccccc4n(Cc4ccccc4F)c3c2=O)CC1 | 82% |
| CCOCCc1nnc(NC(=O)C(=O)c2cc(C)n(-c3ccc(C)cc3C)c2C)s1 | 85% |
| Cc1ccc(-c2nc(CCNC(=O)C(=O)Nc3ccc(C)c(Cl)c3)cs2)cc1 | 47% |
| Cc1ccc(O)c(CNc2cccc3cccnc23)c1 | 107% |
| CCOc1ccc(-c2nc(SCC(=O)Nc3cc(F)ccc3F)n3[nH]c(=O)cc3n2)cc1 | 77% |
| O=C1CC(c2ccccc2)Cc2[nH]c(=O)c(C(=O)Nc3cccc(F)c3)cc21 (configuration not stated) | 85% |
| CCc1cccc(NC(=O)CSc2ncc3c(n2)-c2cc(Cl)ccc2N(C)S3(=O)=O)c1 | 65% |
| Cc1cc2c(cc1S(=O)(=O)NCc1ccc(F)cc1)OCC(=O)N2 | 82% |
| CC1=C(c2ccc(Cl)cc2)S(=O)(=O)N=C1N1CCC(C(=O)NCCc2ccco2)CC1 | 55% |
| COc1ccc(-c2noc(CN(C(=O)COc3cc(C)c(Br)c(C)c3)C(C)C)n2)cc1 | 7% (active) |
| CCOC(=O)c1c(NC(=O)CCCOc2ccc(C)cc2)sc2c1CCC(C)C2 (configuration not stated) | 2% (active) |
| O=C(NCc1ccc(F)cc1)C1CCCCN1S(=O)(=O)c1ccc(F)cc1 (configuration not stated) | 0% (active) |
| Cc1cccc(N(CC(=O)NC(C)c2ccccc2)S(=O)(=O)c2ccccc2)c1C (configuration not stated) | 79% |
| CCOC(=O)Cn1c(=O)n(CC2CCCO2)c2nc(-c3ccc(C(C)C)cc3)nc(C(N)=O)c21 (configuration not stated) | 1% (active) |

— PubChem BioAssay AID463173 (ICCB-Longwood Screening Facility, Harvard Medical School, 2010)
